The values that follow come from PubChem BioAssay (Tox21).

The structures appear in SMILES notation. Inconclusive results are not listed. Values without a mark were called inactive. The source made the active and inactive calls. Unless noted, calls follow the shape of the dose curve; as a rule, active = well fitted curve in the direction sought with a large enough effect in the repeat runs; inconclusive = weak or mixed curves; inactive = no such curve, though single readings can be large; an effect the other way counts as inactive or inconclusive.

The nature of assay [1]: qHTS assay to identify small molecule agonists of the vitamin D receptor (VDR) signaling pathway - cell viability counter screen (AID 743224). Also: nearly all actives have a fitted effect of over 50% in size. Also: potency is read from the fitted curve at half-maximal effect. In short, it runs like this:
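Here cell health was gauged by luminescent ATP detection (CellTiter-Glo, 30 min RT) in VDR-bla cells that had been incubated with test compounds for 16 h at 37C and 5% CO2.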

The nature of assay [2]: qHTS assay to identify small molecule antagonists of the vitamin D receptor (VDR) signaling pathway - cell viability counter screen (AID 743225). Also: % is scaled to controls: 0 for no effect and ±100 for the full control effect; nearly all actives have a fitted effect of over 50% in size. In outline: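 Read-out: CellTiter-Glo luminescence measured 30 min after reagent addition at room temperature. Cells were VDR-bla HEK 293T exposed 16 h at 37C, 5% CO2, to compound with 3 nM final calcitriol agonist.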
(In general: qHTS replaces the single test concentration by a dilution series.)

Assay [3] in a line: qHTS assay to identify small molecule agonists of the NFkB signaling pathway (AID 1159509; active = well fitted curve in the direction sought with a large enough effect in the signal ratio in the repeat runs, not every such curve was filed as active; the % refers to the signal ratio; also: % is scaled to controls: 0 for no effect and ±100 for the full control effect). In outline:
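NFkB-bla ME-180 cells with a beta-lactamase reporter under an NF-kB response element were plated overnight, treated with compounds in DMSO for 5 hr at 37 C, then loaded with FRET substrate for 1.5 hr at room temperature.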

The nature of assay [4]: qHTS assay to identify small molecule agonists of the NFkB signaling pathway - cell viability counter screen (AID 1159515; calls by dose curve; also: % is scaled to controls: 0 for no effect and ±100 for the full control effect; nearly all actives have a fitted effect of over 55% in size). In outline: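 5 hr compound treatment of NFkB-bla ME-180 cells (2,000/well, seeded overnight beforehand), followed by reporter substrate for 1.5 hr. CellTiter-Glo added afterward; luminescence after 30 min RT.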
Assay [5] in a line: qHTS assay to identify small molecule antagonists of the retinoid-related orphan receptor gamma (ROR-gamma) signaling pathway - cell viability counter screen (AID 1159520). Also: % is scaled to controls: 0 for no effect and ±100 for the full control effect; nearly all actives have a fitted effect of over 50% in size. In short, it runs like this:
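Tet-on ROR gamma CHO cells were given compounds for 2 hr, then doxycycline hyclate at 1 uM final, and incubated 16 hr at 37 C. Viability was measured as ATP content by CellTiter-Glo luminescence.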

Assay [6] addresses Nuclear receptor ROR-gamma (Homo sapiens) (UniProt P51449). The experiment in a line: qHTS assay to identify small molecule antagonists of the retinoid-related orphan receptor gamma (ROR-gamma) signaling pathway (AID 1159521;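 also: CHO cells with doxycycline inducible ROR-gamma driving an RORE luciferase reporter; top concentration of the series differs between compounds; % is scaled to controls: 0 for no effect and ±100 for the full control effect; nearly all actives have a fitted effect of over 50% in size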). In outline:
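CHO Tet-on RORγ, RORE-luc reporter. Cpd 2 h pre-incubation, then dox hyclate 1 uM final, 16 h, 37 C/5% CO2. ONE-Glo luminescence; decrease = antagonist.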

The nature of assay [7]: qHTS assay to identify small molecule agonists of the AP-1 signaling pathway - cell viability counter screen (AID 1159525; calls by dose curve; also: nearly all actives have a fitted effect of over 55% in size). In outline:
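AP-1-bla ME-180 cells in Opti-MEM with 0.5% dialyzed FBS, compound exposure 5 h at 37 C in 15-point titration. Viability read in the same wells as ATP content by CellTiter-Glo luminescence, normalised to tetra-n-octylammonium bromide and DMSO controls.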

Assay [8] is described as follows: qHTS assay to identify small molecule agonists of the AP-1 signaling pathway (AID 1159526; calls by dose curve; also: % is scaled to controls: 0 for no effect and ±100 for the full control effect).
In assay [9] the target is Retinoic acid receptor RXR-alpha (Homo sapiens) (UniProt P19793). The experiment in a line: qHTS assay to identify small molecule agonists of the RXR signaling pathway (AID 1159527; calls by dose curve; also: % is scaled to controls: 0 for no effect and ±100 for the full control effect; nearly all actives have a fitted effect of over 35% in size). In short, it runs like this: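 Read-out: beta-lactamase FRET ratio (405 nm excitation, 460 and 530 nm emission) after 2 hr substrate loading at room temperature. Cells were RXR-alpha-UAS-bla HEK 293T treated with compounds for 16 hr in 2% charcoal-stripped FBS medium.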
Retinoic acid receptor RXR-alpha (Homo sapiens), sequence (P19793 whole entry, looked up): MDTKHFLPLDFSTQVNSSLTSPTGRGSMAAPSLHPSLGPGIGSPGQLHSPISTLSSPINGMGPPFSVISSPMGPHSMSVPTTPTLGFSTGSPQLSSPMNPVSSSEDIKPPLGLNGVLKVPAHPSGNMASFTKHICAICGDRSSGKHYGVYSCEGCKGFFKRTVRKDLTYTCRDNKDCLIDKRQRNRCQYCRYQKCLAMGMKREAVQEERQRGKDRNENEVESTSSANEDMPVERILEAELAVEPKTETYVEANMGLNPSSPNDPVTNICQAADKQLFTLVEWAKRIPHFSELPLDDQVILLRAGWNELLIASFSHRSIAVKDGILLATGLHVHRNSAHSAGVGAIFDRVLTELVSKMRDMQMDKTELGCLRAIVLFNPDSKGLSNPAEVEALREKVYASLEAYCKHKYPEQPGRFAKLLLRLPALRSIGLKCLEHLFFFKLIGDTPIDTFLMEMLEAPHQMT

Assay [10] is described as follows: qHTS assay to identify small molecule agonists of the RXR signaling pathway - cell viability counter screen (AID 1159529). In outline: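 HEK 293T RXRa-bla cells, 2% CS-FBS; 5 h settle; cpd 16 h 37 C, 5% CO2; CellTiter-Glo 30 min RT, luminescence. Tetraoctyl ammonium bromide as positive control.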
Assay [11] is described as follows: qHTS assay to identify small molecule antagonists of the retinoid acid receptor (RAR) signaling pathway - cell viability counter screen (AID 1159551). Also: % is scaled to controls: 0 for no effect and ±100 for the full control effect; nearly all actives have a fitted effect of over 35% in size. In short, it runs like this: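 Seed C3RL4 cells; next day add compound, then retinol to 1 uM final; incubate 6 h at 37 C; add CellTiter-Glo; read luminescence after 30 min at RT.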
Assay [12] can be described thus: qHTS assay to identify small molecule antagonists of the retinoic acid receptor (RAR) signaling pathway (AID 1159552). In short, it runs like this:
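Cells of the C3RL4 line were seeded, incubated overnight, then dosed with compounds in DMSO followed immediately by retinol (1 uM final). Six hours later luciferase detection reagent went in; signal was measured after 30 min at RT.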

The nature of assay [13]: qHTS assay to identify small molecule agonists of the retinoic acid receptor (RAR) signaling pathway (AID 1159553). Also: potency is read from the fitted curve at half-maximal effect. Particulars: C3RL4 RARE luciferase reporter, agonist, 6 h; activation: at 73.3 µM (top of the series). In short, it runs like this: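 Activation of retinol signaling was monitored via a RARE luciferase reporter in C3RL4 cells. After 6 hr compound treatment at 37 C, detection reagent was added for 30 min at room temperature before luminescence reading.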

The nature of assay [14]: qHTS assay to identify small molecule agonists of the endoplasmic reticulum stress response signaling pathway - cell viability counter screen (AID 1159517; calls by dose curve). In outline: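 Counter-screen wells were identical to the reporter wells. Cells were plated at 1,500 per well and dosed for 5 hr, then read for luminescence 30 min after CellTiter-Glo addition.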
Assay [15] is described as follows: qHTS assay to identify small molecule agonists of the endoplasmic reticulum stress response signaling pathway (AID 1159516; active = well fitted activation curve with a large enough effect in the signal ratio in the repeat runs, not every such curve was filed as active; the % refers to the signal ratio; also: % is scaled to controls: 0 for no effect and ±100 for the full control effect). In outline: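 Reporter HeLa cells (ESRE-beta-lactamase) underwent 5 hr compound incubation at 37 C and 5% CO2 in quantitative HTS format. Detection followed 2 hr of FRET substrate loading at room temperature.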
A short description of assay [16]: qHTS assay to identify small molecule antagonists of the estrogen related receptor signaling pathway with the pleiotropic PPARgamma coactivator (PGC) cell viability counter screen (AID 1224822;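 also: viability read after 17.5 h compound exposure; % is scaled to controls: 0 for no effect and ±100 for the full control effect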). In short, it runs like this:
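Compounds in DMSO, with positive and negative controls, were applied to PGC/ERR cells (2,000/well) and left 17.5 h at 37 C before CellTiter-Fluor detection.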

Turning to `CCOC(=O)c1ccc(OCCN2C[C@H](O)[C@@H](O)[C@H](O)[C@H]2CO)cc1`, the Potency result in [1], in assay [2], in [3], in assay [4], in assay [5] and in assay [6] was “inactive” throughout. The Potency entry in assay [7], in assay [8], in assay [9], in assay [10] and in assay [11] was “inactive” in each case.

Consider `CCCCCCCCN`, for which the Potency entry in [1], in assay [2], in [3], in [4], in assay [5] and in [6] was “inactive” each time. For the same compound, the Potency entry in [7], in assay [8], in assay [9], in assay [10], in assay [11] and in [12] was “inactive” each time. The Potency entry in assay [13] is “inactive”.

Regarding `C/C=C(/C(=C/C)c1ccc(O)cc1)c1ccc(O)cc1`, the Potency result in assay [1], in assay [2], in [3], in assay [4], in assay [14] and in assay [6] was “inactive” in each case. Further, the Potency entry in assay [8], in assay [11] and in assay [13] was “inactive” in each case.

`Oc1cccc(O)c1O`: the Potency result in [1], in [3], in assay [4], in [14], in [6] and in assay [7] was “inactive” each time. For the same compound, in assay [12], the Potency result is “inactive”. The activation in assay [13] is 3.27% (active).

With `Oc1ccc(Cl)c2cccnc12`, the Potency in assay [1] is 0.376 µM (active). For the same compound, the Potency result in assay [3], in [4], in [6], in assay [7], in assay [11] and in [12] was “inactive” each time.

For the compound `COc1ncnc(NS(=O)(=O)c2ccc(N)cc2)c1OC`, the Potency result in [1], in assay [2], in assay [3], in assay [15], in [14] and in assay [5] was “inactive” in each case. Also, the Potency result in assay [6], in assay [7], in assay [8], in [9], in assay [10] and in assay [11] was “inactive” throughout. The Potency result in [12] and in [13] was “inactive” throughout.

For the compound `C=CCc1ccccc1OCC(O)CNC(C)C` (configuration not stated), the Potency result in assay [1], in assay [2], in [3], in [15], in assay [14] and in assay [5] was “inactive” throughout. For the same compound, the Potency result in assay [6], in assay [7], in [8], in assay [9], in assay [10] and in assay [11] was “inactive” each time. Further, the compound was classed as inactive in [16].

For the compound `N#CCc1ccc(Cl)cc1Cl`, the Potency entry in assay [1], in [2], in assay [3], in assay [15], in [14] and in assay [5] was “inactive” in each case. In addition, the Potency entry in assay [6], in [7], in [8], in [9], in assay [10] and in assay [11] was “inactive” each time. For the same compound, the Potency result in assay [12] and in [13] was “inactive” each time.

Take `CCCCOc1ccc(OCCCN2CCOCC2)cc1`: the Potency result in assay [1], in assay [2], in [3], in [15], in [14] and in [5] was “inactive” in each case. Further, the Potency result in [6], in [7], in assay [8], in assay [9], in assay [10] and in assay [11] was “inactive” each time. Besides, the Potency result in [12] was “inactive”. Further, the Potency in [13] is 21.1 µM (active).

Regarding `Cc1ccccc1S`, the Potency entry in assay [1], in [2], in [3], in assay [4], in assay [5] and in assay [6] was “inactive” in each case. Also, the Potency result in assay [8], in assay [10] and in [11] was “inactive” in each case.
